Measured values as given in PubChem BioAssay (NCI).
About 83,000 compounds went through this panel and 20% of them were active in at least one assay; those are over-represented in the sample as a whole.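 Interpretation: 100, growth as untreated; towards 0, rising growth inhibition; 0, no net growth; 0 to -100, cell death. Compounds scoring below 10 were considered active.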 Active and inactive are the calls of the source.

Experiments:
Experiment in all cases: NCI-60 one-dose screen, 48 h (100 = growth as untreated, 0 = no growth, -100 = all killed)
Conditions in all cases: 10 µM unless noted
SR leukemia = system: SR leukemia
RPMI-8226 leukemia = system: RPMI-8226 leukemia
OVCAR-8 ovarian = system: OVCAR-8 ovarian
OVCAR-5 ovarian = system: OVCAR-5 ovarian
OVCAR-4 ovarian = system: OVCAR-4 ovarian
SK-OV-3 ovarian = system: SK-OV-3 ovarian
IGROV1 ovarian = system: IGROV1 ovarian
OVCAR-3 ovarian = system: OVCAR-3 ovarian
HS 578T breast = system: HS 578T breast
NCI/ADR-RES ovarian = system: NCI/ADR-RES ovarian

Measured: growth

CCN(C(=O)CN1C(=O)/C(=C/c2ccco2)SC1=S)C1CCS(=O)(=O)C1 (stereo not given)
inactive: SR leukemia 87.5% | RPMI-8226 leukemia 101% | OVCAR-8 ovarian 101% | OVCAR-5 ovarian 111% | OVCAR-4 ovarian 94.2% | SK-OV-3 ovarian 101% | IGROV1 ovarian 111% | OVCAR-3 ovarian 103% | HS 578T breast 118% | NCI/ADR-RES ovarian 93.6%

CCc1ccc(SC2c3cc(OC)ccc3Oc3nc(N)c(C#N)c(N)c32)cc1 (stereo not given)
active: SR leukemia -62% | RPMI-8226 leukemia -15.6% | OVCAR-8 ovarian 0.0543% | OVCAR-5 ovarian -4.3% | OVCAR-4 ovarian -13.3% | SK-OV-3 ovarian -23.3% | IGROV1 ovarian -69.6% | OVCAR-3 ovarian -48.3% | HS 578T breast -40.5% | NCI/ADR-RES ovarian 0.784%

N#CC1=C(c2cccs2)Nc2c(c(-c3ccccc3)nn2-c2ccccc2)C12C(=O)Nc1ccc(Cl)cc12 (stereo not given)
inactive: SR leukemia 12.6% | RPMI-8226 leukemia 13.3% | OVCAR-8 ovarian 28% | OVCAR-4 ovarian 27.2% | SK-OV-3 ovarian 59% | IGROV1 ovarian 24% | OVCAR-3 ovarian 23.1% | NCI/ADR-RES ovarian 33%
active: OVCAR-5 ovarian 5.03% | HS 578T breast 8.15%

Cc1cc(C(NC(=O)C2CC3(CC(Nc4cccc5c4C(=O)N(C4CCC(=O)NC4=O)C5=O)C3)C2)c2ccc3c(c2)OC(F)(F)O3)c(O)c2ncccc12 (stereo not given)
inactive: SR leukemia 10.6% | RPMI-8226 leukemia 15% | OVCAR-5 ovarian 35.1% | OVCAR-4 ovarian 35% | OVCAR-3 ovarian 16.1% | HS 578T breast 29.3% | NCI/ADR-RES ovarian 12.2%
active: OVCAR-8 ovarian 4.53% | SK-OV-3 ovarian -4.52% | IGROV1 ovarian 6%

COc1cc(CNC(=O)C[C@H](C)CCC=C(C)C)ccc1OCc1cn(-c2ccccc2Cl)nn1
inactive: SR leukemia 48.5% | RPMI-8226 leukemia 47.6% | OVCAR-8 ovarian 49.8% | OVCAR-5 ovarian 93.1% | OVCAR-4 ovarian 33.3% | SK-OV-3 ovarian 83% | IGROV1 ovarian 87.1% | OVCAR-3 ovarian 83.6% | HS 578T breast 81% | NCI/ADR-RES ovarian 24%

Cc1ccc(C2CC(c3ccc(NC(=O)Nc4ccccc4)cc3)=NN2c2ccc(S(C)(=O)=O)cc2)cc1 (stereo not given)
active: RPMI-8226 leukemia -0.47% | OVCAR-8 ovarian 7.91% | OVCAR-5 ovarian -51.3% | IGROV1 ovarian -28.1% | OVCAR-3 ovarian -2.63% | NCI/ADR-RES ovarian -35.3%
inactive: SR leukemia 15.5% | OVCAR-4 ovarian 17.6% | SK-OV-3 ovarian 26.8% | HS 578T breast 21.3%

CCOC(=O)/C(F)=C/C1CC1C1CCN(C(=O)OC(C)(C)C)CC1 (stereo not given)
inactive: SR leukemia 89.6% | RPMI-8226 leukemia 102% | OVCAR-8 ovarian 103% | OVCAR-5 ovarian 111% | OVCAR-4 ovarian 94.8% | SK-OV-3 ovarian 110% | IGROV1 ovarian 106% | OVCAR-3 ovarian 111% | HS 578T breast 110% | NCI/ADR-RES ovarian 100%

Nc1nnc(CS(=O)(=O)c2ccccc2)s1
inactive: SR leukemia 108% | RPMI-8226 leukemia 103% | OVCAR-8 ovarian 97.4% | OVCAR-5 ovarian 109% | OVCAR-4 ovarian 121% | SK-OV-3 ovarian 104% | IGROV1 ovarian 101% | OVCAR-3 ovarian 104% | HS 578T breast 86% | NCI/ADR-RES ovarian 104%

N#C/C(=C/c1ccc([N+](=O)[O-])cc1)c1nnc(NC(=O)c2ccc(-n3c(=O)[nH]c4ccccc4c3=O)cc2)s1
inactive: SR leukemia 91.6% | RPMI-8226 leukemia 98.1% | OVCAR-8 ovarian 93.4% | OVCAR-5 ovarian 110% | OVCAR-4 ovarian 95.6% | SK-OV-3 ovarian 104% | IGROV1 ovarian 98.6% | OVCAR-3 ovarian 103% | HS 578T breast 101% | NCI/ADR-RES ovarian 94.2%

O=C1Nc2cc(-c3ccc(NS(=O)(=O)c4ccc(C(F)(F)F)cc4)cc3)ccc2/C1=C/c1ccc[nH]1
active: SR leukemia 4.6%
inactive: RPMI-8226 leukemia 26% | OVCAR-8 ovarian 57% | OVCAR-5 ovarian 45.1% | OVCAR-4 ovarian 31.5% | SK-OV-3 ovarian 57.7% | IGROV1 ovarian 61.3% | OVCAR-3 ovarian 39.8% | HS 578T breast 40.6% | NCI/ADR-RES ovarian 40.5%

COc1ccc(-c2nc3ccccc3n2CC(=O)N=Nc2c(O)[nH]c3ccc(Br)cc23)cc1
inactive: RPMI-8226 leukemia 79.1% | OVCAR-8 ovarian 71.1% | OVCAR-5 ovarian 113% | OVCAR-4 ovarian 91.3% | SK-OV-3 ovarian 96.8% | IGROV1 ovarian 60.3% | OVCAR-3 ovarian 48.7% | HS 578T breast 68.7% | NCI/ADR-RES ovarian 78.9%
active: SR leukemia 7.92%

Oc1cncc(-c2ccc3ncnc(N4CCc5cc(F)c(Cl)cc54)c3c2)c1
inactive: SR leukemia 42.5% | RPMI-8226 leukemia 55.2% | OVCAR-8 ovarian 37.4% | OVCAR-5 ovarian 59.8% | OVCAR-4 ovarian 40.6% | SK-OV-3 ovarian 54.3% | OVCAR-3 ovarian 58% | HS 578T breast 18.1% | NCI/ADR-RES ovarian 61.9%
active: IGROV1 ovarian 5.56%

O=C(NN1C(=O)/C(=C/C=C/c2ccc([N+](=O)[O-])o2)SC1=S)c1ccc([N+](=O)[O-])cc1
active: SR leukemia -5.7% | RPMI-8226 leukemia -30.6% | OVCAR-8 ovarian -75.5% | OVCAR-5 ovarian -100% | OVCAR-4 ovarian -99% | SK-OV-3 ovarian -100% | IGROV1 ovarian -96.4% | OVCAR-3 ovarian -97.1% | HS 578T breast -27.3% | NCI/ADR-RES ovarian -44%

COc1ccc2c(c1)C(Sc1ccc(Cl)cc1)c1c(nc(N)c(C#N)c1N)O2 (stereo not given)
active: SR leukemia -3.94%
inactive: RPMI-8226 leukemia 29.4% | OVCAR-8 ovarian 73.6% | OVCAR-5 ovarian 108% | OVCAR-4 ovarian 73.5% | SK-OV-3 ovarian 107% | IGROV1 ovarian 25.9% | OVCAR-3 ovarian 93.2% | HS 578T breast 45.8% | NCI/ADR-RES ovarian 73.6%

CN1CCN(C(=O)Oc2cc3c(c4ccccc24)[C@H](CCl)CN3C(=O)c2cc3cc(OCCCN4CCC4)ccc3[nH]2)[C@@H]2CSSC[C@H]21
active: SR leukemia 5.86% | RPMI-8226 leukemia -23.6% | OVCAR-8 ovarian -32.4% | OVCAR-5 ovarian -18.1% | SK-OV-3 ovarian -13.2% | IGROV1 ovarian 2.74% | OVCAR-3 ovarian 4.14% | HS 578T breast -12.2% | NCI/ADR-RES ovarian -23.1%
inactive: OVCAR-4 ovarian 12.5%

Cc1ccc(C(C)C)cc1Oc1cccc(-c2c(-c3ccc(C(F)(F)F)cc3)ncn2C2CCNCC2)n1
active: SR leukemia -75.5% | RPMI-8226 leukemia -59% | OVCAR-8 ovarian -66.9% | OVCAR-5 ovarian -69.5% | OVCAR-4 ovarian -89% | SK-OV-3 ovarian -93.7% | IGROV1 ovarian -91.5% | OVCAR-3 ovarian -69.2% | HS 578T breast -63.1% | NCI/ADR-RES ovarian -83%

CC1CCc2c(sc3nc(SCC(=O)c4cccc([N+](=O)[O-])c4)n(-c4ccccc4)c(=O)c23)C1 (stereo not given)
inactive: SR leukemia 49% | RPMI-8226 leukemia 84.1% | OVCAR-8 ovarian 38.6% | OVCAR-5 ovarian 94.2% | OVCAR-4 ovarian 98% | SK-OV-3 ovarian 98.8% | IGROV1 ovarian 74.8% | OVCAR-3 ovarian 111% | HS 578T breast 94.7% | NCI/ADR-RES ovarian 65%

O=C(NN1C(=O)/C(=C/C=C/c2ccc([N+](=O)[O-])o2)SC1=S)c1ccncc1
active: SR leukemia -24.7% | RPMI-8226 leukemia -28.4% | OVCAR-8 ovarian -37.2% | OVCAR-5 ovarian -98.9% | OVCAR-4 ovarian -97.6% | SK-OV-3 ovarian -99% | IGROV1 ovarian -94.9% | OVCAR-3 ovarian -100% | HS 578T breast -11% | NCI/ADR-RES ovarian -4.3%

CC(C)CN1C(=O)/C(=C\C(=O)c2cc3ccccc3oc2=O)c2ccccc21
inactive: SR leukemia 34.6% | RPMI-8226 leukemia 85.4% | OVCAR-8 ovarian 97.7% | OVCAR-5 ovarian 111% | OVCAR-4 ovarian 87.3% | SK-OV-3 ovarian 104% | IGROV1 ovarian 87.7% | OVCAR-3 ovarian 51.1% | HS 578T breast 102% | NCI/ADR-RES ovarian 95.8%

COc1ccc2[nH]c(O)c(N=Nc3nc(-c4ccc(C#N)cc4)cs3)c2c1
active: OVCAR-4 ovarian -46.8% | OVCAR-3 ovarian 8.62%
inactive: SR leukemia 17.4% | RPMI-8226 leukemia 34.9% | OVCAR-8 ovarian 58.2% | OVCAR-5 ovarian 94.1% | SK-OV-3 ovarian 104% | IGROV1 ovarian 77.6% | HS 578T breast 36.5% | NCI/ADR-RES ovarian 63.1%

COc1ccc(-n2c(NC(=O)N3CCN(C)CC3)c(C#N)c3ccccc32)cc1
inactive: SR leukemia 31.5% | RPMI-8226 leukemia 41.6% | OVCAR-8 ovarian 66.8% | OVCAR-5 ovarian 55.1% | OVCAR-4 ovarian 43.3% | SK-OV-3 ovarian 55% | IGROV1 ovarian 34.2% | OVCAR-3 ovarian 42.6% | HS 578T breast 27.3% | NCI/ADR-RES ovarian 59.5%

CN1C(=O)/C(=C\C(=O)c2cc3ccccc3oc2=O)c2ccccc21
inactive: SR leukemia 38% | RPMI-8226 leukemia 62.3% | OVCAR-8 ovarian 47.3% | OVCAR-5 ovarian 84.3% | OVCAR-4 ovarian 74.8% | SK-OV-3 ovarian 80.8% | IGROV1 ovarian 82.3% | OVCAR-3 ovarian 51.8% | HS 578T breast 57.3% | NCI/ADR-RES ovarian 53.3%

Cc1cccc(C)c1Nc1nnc(-c2c[nH]c3ccccc23)o1
inactive: SR leukemia 91.5% | RPMI-8226 leukemia 86% | OVCAR-8 ovarian 101% | OVCAR-5 ovarian 103% | OVCAR-4 ovarian 102% | SK-OV-3 ovarian 76.9% | IGROV1 ovarian 89% | OVCAR-3 ovarian 121% | HS 578T breast 95.9% | NCI/ADR-RES ovarian 94.9%

C[C@@H](Nc1c(C#N)cnc2ccc(-c3cnc4[nH]ncc4c3)cc12)c1ccccc1
active: SR leukemia -8.05% | RPMI-8226 leukemia -1.82% | IGROV1 ovarian -60.6% | OVCAR-3 ovarian 3.49% | HS 578T breast -19.5%
inactive: OVCAR-8 ovarian 24.4% | OVCAR-5 ovarian 15.2% | OVCAR-4 ovarian 36.9% | SK-OV-3 ovarian 19.5% | NCI/ADR-RES ovarian 17.7%
